Pf apPOL inh: Pf-apPOL inhibitors, biochemical, fluorescence. Plasmodium falciparum apicoplast DNA polymerase (apPOL). Recombinant Pf-apPOL, molecular beacon fluorescence, 1.5 h. inhibition, % at 10 µM. hit rate 0.25% among 210,000. AID 1794808, 2022
mHTT CaM bind: mutant huntingtin-calmodulin interaction inhibitors – biochemical, AlphaScreen, primary screen. P42858. AlphaScreen His-mHTT/GST-CaM binding, luminescence. inhibition, % at 15 µM. hit rate 3.6% among 190,000. AID 1671202, 2021;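 also: 0% = both proteins with DMSO and 100% = one protein alone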
Numbers without * were called inactive; · = no result shown; ! = a repeat was not active. Shown are actives, neighbours in structure and some others; about 3.5% of the full set was active somewhere. Rule as the data show it: active = inhibition above about 50%; inactive = the rest.

SMILES	Pf apPOL inh	mHTT CaM bind
COc1ccccc1NC(=O)c1cccc2c1C(=O)c1ccccc1-2	-1.8	21.1
Cc1cccc2oc(-c3cccc(NC(=O)c4ccccc4I)c3)nc12	-2.7	-5.5
CC(C)S(=O)(=O)Nc1ccc2c(c1)CN(C(=O)c1ccco1)CC2	-5.1	-4.2
CSc1cccc(NS(=O)(=O)c2cc(Br)cc3c2N(C(=O)C2CC2)CC3)c1	-1.7	3.0
CN(C)c1nc2cc(C(=O)N3CCCC3)sc2n1-c1ccccc1	-1.5	50.1*
CC(=O)c1c(C(C)=O)c(C)n(-c2cc(Br)ccc2O)c1C	-1.1	23.5
N#Cc1ccccc1Cn1c(=O)n(CCCC(=O)NCc2ccco2)c(=O)c2sccc21	4.3	5.0
COc1ccc(C(=O)N2CCC(CCOc3ccccc3)CC2)c(C)c1	-7.0	59.8*
Cc1ccc(Nc2nc(-c3ccncc3)cs2)cc1	4.0	9.0
CCC(=O)N(C)CC(=O)N1N=C(c2ccccc2Cl)CC1c1ccccc1Cl (stereo unspecified)	0.3	59.7*
CCN1C(=O)C(O)(CC(=O)c2ccccc2OC)c2ccccc21 (stereo unspecified)	1.4	0.5
CCCCOc1ccc(C2C3CCCC=C3C(C#N)=C(N)C2(C#N)C#N)cc1 (stereo unspecified)	1.1	55.0*
Cc1ccc2c(C(=O)NCc3ccccc3Cl)cc(NC(=O)C(C)C)cc2n1	0.0	58.3*
COc1cccc(C2CC(=O)Nc3n[nH]c(-c4ccccc4)c32)c1 (stereo unspecified)	0.8	12.9
CC(C)Cc1ccc(-c2csc(Nc3ccc4c(c3)OCO4)n2)cc1	-2.1	66.9*
COc1ccccc1C(=O)N1CCC(CCOc2ccccc2F)CC1	-0.9	52.3*
Cc1cc(-c2nnc(NC(=O)c3ccn(C)n3)o2)c(C)o1	-6.4	67.5*
CCOc1cccc2cc(C(N)=O)c(=Nc3ccc(OC)cc3)oc12	3.2	6.0
CCC(=O)Nc1cccc(NC(=O)c2sc3ccccc3c2Cl)c1	-10.2	56.0*
O=C(Nc1cccs1)N1CC(c2nc(Cc3ccccc3)no2)C1	-2.7	6.4
Cc1ccc(-c2nnc(N3CCC(C(=O)NCc4ccccc4F)CC3)o2)cc1	-8.9	5.9
CC(C)CCNC(=O)CCC(=O)N1CCCn2nc(-c3cccn3C)cc21	-3.1	19.4
CC(=O)Nc1ccccc1NC(=O)c1ccccc1[N+](=O)[O-]	1.2	60.2*
Cc1cc(C)n2nc(SCC(=O)Nc3cccc(Cl)c3)nc2n1	-9.0	6.0
COc1ccc2c(c1)C(C)(C)C1(C=Cc3cc([N+](=O)[O-])ccc3O1)N2C (stereo unspecified)	-2.1	70.0*
SMILES	Pf apPOL inh	mHTT CaM bind
COc1cccc(CN2CCc3nc(N4CCC(C)CC4)ncc3C2)c1OC	-2.9	22.8
Cc1ccc(Nc2nc(-c3ccc(F)cc3)cs2)cc1	-5.1	35.0
COCCNC(=O)CN1C(=O)/C(=C/c2ccc(C(F)(F)F)cc2)Sc2ccccc21	5.3	29.0
O=[N+]([O-])c1cccc(C=Nc2ccc(O)c(-c3nc4ccccc4[nH]3)c2)c1O	0.5	68.0*
O=C(NCc1ccccc1F)c1cc2n(n1)CCCN(Cc1ccc(Cl)cc1)C2=O	-0.5	5.7
O=Cc1ccc(-c2ccc([N+](=O)[O-])cc2)o1	-6.0	4.6
COc1ccc(OCC(=O)N2CCc3c(c(C(=O)NCc4ccccc4)nn3C)C2)cc1	-12.1	-0.9
C=CCc1ccccc1OCC(O)CN1CCN(c2ccc(OC)cc2)CC1 (stereo unspecified)	0.1	53.6*!
Cc1ccc(NC(=O)C2CCC(N3C(=O)c4ccccc4C3=O)CC2)cc1Cl (stereo unspecified)	-16.4	-0.4
Cc1nc2c(-c3ccc(Cl)cc3)c(C)nn2c(N)c1-c1ccccc1	-5.1	-3.5
CCc1ccc(/C=C2\C(=O)Nc3ccc(Cl)cc32)cc1	-0.7	44.0
COCC(=O)NCc1nnnn1C1CCCCC1	-4.9	-17.9
CN(Cc1ccccc1)c1ncnc(N)c1[N+](=O)[O-]	92.3*!	9.0
Cc1ccc2nc(-c3ccc(N=Cc4ccccc4O)cc3)sc2c1	-0.8	·
Cc1ccc(NC(=O)c2cc3ccccc3oc2=O)c(Br)c1	-3.3	5.0
CSc1cccc2sc(N(CC3CCCO3)C(=O)c3ccc4c(c3)OCCO4)nc12 (stereo unspecified)	-0.9	2.0
Cc1ccc(C)c(-c2cc3c(N4CCC(C(=O)NCc5ccco5)CC4)nccn3n2)c1	1.2	5.8
COc1cccc(Nc2nc(-c3ccc(OC)c(F)c3)cs2)c1	-7.3	64.2*
O=C(c1cc(F)cc(F)c1)N1CCC(n2c(-c3ccco3)nc3cccnc32)C1 (stereo unspecified)	-1.5	27.5
